For 108 sequences, z-score results are on record in PubChem BioAssay AID1508600 (Functional Genomics Laboratory (NCATS/FGL), 2020).

The campaign covered roughly 53,000 sequences. About 3,700 (7%) were called active. Shown is part of a subset that was picked to be rich in actives. Unmarked numbers belong to inactive results.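 Rule for the calls: active = gene knockdowns whose robust z-score for IL-1 alpha signal is at least 2 or at most -2, so actives lie on both sides; inactive = the rest.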

The experiment is described as follows: Components of the Cytosolic LPS Sensing Pathway: Gene Identification via Genome-wide siRNA Screen. The following applies: RAW264.7 macrophages, IL-1a HTRF, actives lie on both sides, screened at 100 nM (by protocol), cells primed 5 h with Pam3CSK4 first. From the text: Non-canonical inflammasome activation by cytosolic LPS is a critical component of the host response to Gram-negative bacterial infection, however we lack a comprehensive understanding of the cellular processes that control this pathway. Here we describe a genome-wide siRNA screen to identify genes regulating the mouse macrophage IL-1 alpha response to cytosolic LPS.
RAW264.7 cells were maintained in complete DMEM media, comprising DMEM with 4.5 g/L glucose, 10% FBS (Gemini Bio-Products, West Sacramento, CA), 2 mM Glutamine (Lonza) and 20 mM HEPES (Lonza), hereafter complete DMEM.
The RNAi screen was conducted in 384-well format using the Ambion Silencer Mouse Genome siRNA Library (#4391425), which consists of three unique, nonoverlapping, nonpooled siRNAs for each of 17,000 gene targets. siRNA reagents ([…]) were stamped into 384-well white flat-bottom microplates (Corning, 3570) using a Velocity11 VPrep liquid handling system (Agilent) integrated into a BioCel robotic platform (Agilent) in columns 1-22, leaving columns 23-24 empty for negative (Ambion, Negative control #1) and positive (mouse Casp4) controls, respectively. The median value of each plate's negative control column was used to normalize sample wells, and the positive control was used to assess transfection efficiency and assay performance.
Lipofectamine RNAiMAX Transfection Reagent ([…]; Invitrogen) was added in […] serum-free, antibiotic-free media to plate wells using a Thermo Scientific Matrix WellMate and Microplate Stacker. Plates were incubated for 45 min at room temperature to allow for the sufficient formation of siRNA-lipid complexes. Cells were seeded at a density of 1x10^4 cells per well in 20 microL media containing 20% (vol/vol) FBS without antibiotics. The final concentration of siRNA in each well was 100 nM. Cells were cultured for 48h at 37 degrees C in 5% CO2 before addition of […] of TLR ligand Pam3CSK4 for 5 hours. The medium was then removed, replaced with […] growth media and cell were transfected with […] of LipidA and TransIT-TKO (Mirus) for 24 hour. At the end of the LipidA treatment, […] of supernatant was transferred to a 384 Greiner Bio-one non-binding low volume plate and […] of IL-1a HTRF reagent (Cisbio, 62MIL1APEH) was added and incubated at room temperature overnight. The plates were read on an EnVision plate reader (PerkinElmer). Cell viability was measured by adding 20ul Cell Titer Glo to the original plate and running a luminescence read on the EnVision. The quantified IL-1a signal for each siRNA gene-targeted well was divided by the median of the negative control wells and multiplied by 100 to achieve a negative control normalized value for each well/siRNA. This normalized value was then used to generate a robust z-score by first taking the log of each value and then by subtracting the median and dividing by the […].
On the technique in general: TR-FRET usually uses a lanthanide donor and a delayed reading to cut background.
On to GGCACAUGAUCCUUAAUUUTT against Pfkfb3, for which the z-score is 0.0397. With CCUUGGGACAAGCAUAUAUTT against Psg25 the figure was 0.901; with GGUUGUGGACACAUCCAAATT against Aacs, 2.08 (active).

Turning to GCAGAUUGUGCAGCUAGCATT against Pax4, the z-score is 0.452. With GGCUUAUGUGAUUUUGAUUTT against Gpr63 the figure was -0.628; with GGUGGAAGAGGAGAGUGAATT against Ncl, -0.284; with CCAUAUCCCUGUGGAAAAGTT against Manf, -0.322.

GCCAAUUGGUUCCCUGUAATT against 1700034E13Rik: the z-score is -3.04 (active). Then GGAAACCAGACUUUCCCUATT against Vmn1r43, with -0.18; and UCGAGUGAAGCAGUCUCCATT against Fam189a1, with -2.13 (active). With CCAAUUGGAAUCCCAUUUUTT against Cd47 the figure was -0.273; with CCCAGGUAGAGACAUUGCUTT against 6330444E15Rik, -1.89; with GGCCUCGAACAGUUUAUUATT against Snx12, 0.471. Then GGCCUCCUAUAGACGGGAUTT against Vdac3, with 2.49 (active). On to GGUCAUUCAGUGGUGCACCTT against Skp1, for which the z-score was -0.00227.

As to GGAAGAAGAAAGUGUUAAATT against Ythdf2, the z-score was -0.337. With GGUUUCGUCUUGAUAUCUATT against Trpc1 the figure was -0.417; with GGAACAAUGGGUUCAUUUUTT against Ifi203, 0.136.

In the case of CCAUUGCAUGCAAUGACUATT against S100a10, the z-score was -1.25.

As for GGCGAUCAGGCAUCAUCCUTT against Aox1, the z-score was -0.153. Consider CGCAGACAACAAAGUAGAATT against Sars, for which the z-score is 0.738. For GGCCUGAAGACAGACAUGATT against C030016D13Rik, the z-score was -1.2. Then GGAAAAUCCCUCUUUGGCUTT against Sez6l2, with -0.566; and GGUCGAACUUCUGUGCCAUTT against Slc39a8, with 2.39 (active); and GGAAAAAAAACACUGACUGTT against Hoxa5, with 1.05. With GCCUGAUACCUUGAAGGAATT against Qpctl the figure was -0.382; with GCACCAAUUCCCUAACUGGTT against Fam102a, 0.244. Consider GGAGUCAAAAAAAAUGCAATT against Ribc1, for which the z-score is 1.17.

As to GGCAGCAGUUAUUGUGGAUTT against Ly6a, the z-score was 0.693. Turning to GGAUGACUACAAAUGCAAATT against E230015B07Rik, the z-score was -0.155. With GGCGCAGUAUCACAGUCUUTT against Tle1 the figure was 1.02; with “GGACAGUAUGAAUUUGAAUTT against Lcp1”, 2.44 (active); with CGAUGAGAGUCCACUCCCATT against Cox18, -3.19 (active). GGAAGAGAGCCUCUGCCAATT against Ccnb2: the z-score was 2.28 (active). With GCUUUUCCGUGAUCAUACATT against Tex14 the figure was 0.0691; with CGGUCAAGGACAGGAAGUGTT against Eif4b, 0.518. For GGACAGUUCUUACUUUACATT against Drd2, the z-score was 1.18. Then GGCUGUUUUUACCCUACUUTT against Vmn1r72, with -0.441; and GGCUAAUGCUCCUUCAUGUTT against Myo18a, with -0.439; and GGCGAAUGCGCUUCUGAUATT against BC053393, with 2.29 (active). On to GGAAAAUAAGCAUAGUGAUTT against Spesp1, for which the z-score was -0.35. As for GGGACAAUACCAAUUUCUCTT against Car15, the z-score is -0.209. With GGUUAAACCCUCUUCUCAUTT against Uhrf2 the figure was -0.645; with CCAUUGAAAUUUCCAUCUGTT against Baalc, 0.115. CCAGCUAUGAAUCAGAAUGTT against Bend6: the z-score is 2.6 (active).

Turning to GGAGACUUUCCAUUUGAAGTT against Fnbp1l, the z-score is -0.188. Take CCUUUGUGUCCUAACGGUGTT against Tubb2b: the z-score was -0.158. Then UUGUGAUUCCAAUUUCCCUTT against Olfr1330, with -0.32; and GGUUUAUGCAAUGAAGCUUTT against Rock2, with -0.0928; and GCAGCUCUAGGUGUUCAGUTT against Gjc3, with 0.955. On to CCUUCCUGUUGUCAUGAGATT against Eipr1, for which the z-score was -0.868.

Turning to GGAUCUGAGUGCUCUACUGTT against Kctd20, the z-score was 2.08 (active).

For GCGCGACCUUCGAAUGUAATT against Rnf5, the z-score was -0.834. Consider GCUUCGAGUUACAAUGUCATT against Fbxw15, for which the z-score was -0.912. Then GGCAGAGCCAGAAAAAUUGTT against Slc30a1, with 0.306. Consider GAGCAUAGAAACCAUGCACTT against Acot2, for which the z-score is -0.621. With CCCGGUAUUAAAUUUAAUGTT against Aox4 the figure was 0.807. With GGAAAUUUGGAAAUUGCCUTT against Ntm, the z-score was 2.46 (active). With GGUAGAAGCAGAGUUACCATT against Spata32 the figure was -1.64; with CGGUUAGAUGAGCUUGAGATT against Smad2, -0.725; with GGCUUUGUAGCGAUAACAATT against D930030D11Rik, -0.936. With GUUAUUUGUAUGGUGAGAUTT against Hpcal1 the figure was -1.06; with GGUGAGCAAGAACAAAAAGTT against Chil6, -0.71; with GGUAUUGAUGCCAAAUUAATT against Plekha5, 1.38. Take GCUGCUUUACUUAAGAGUUTT against Srf: the z-score is 0.625. With GGAAGAGUUGGAAAUUUACTT against Gdpd3, the z-score is -0.166. GUCACAGAAAGCUUAGUCCTT against Olfr427: the z-score was -2.93 (active). With GGAGACACCAGACCAACAATT against Gm5458 the figure was 0.242; with GGAAUUCUUAGCCAAUGCCTT against Gas2l1, 0.396; with CGAAUUCAUACCAGUGUGCTT against Ndufa10, 2.84 (active). Then GCCAGAUCUUUAUAUCCCGTT against Gdi2, with -0.094. On to GGGUUUUAUGACCUUCAAGTT against Zkscan14, for which the z-score was 0.655. Then GGUCAGAUUCCUGAAAUUATT against Vbp1, with -0.807; and GCCAUAUAUCUGCUAUCAUTT against Clvs2, with 2.34 (active). With GGGCUGGCUACGAUAAGCUTT against Tes the figure was 1.53; with CCUGAUAUUCAUGACCAAATT against Wasf2, -0.0177; with CCUCCUUUUUUCUCUGUCUTT against Ugt1a9, -2.79 (active).

Turning to CCAUUGUCACUCCUAGUGUTT against Olfr1361, the z-score was 1.03. With GCAGUGAUCAGGUAAUGAATT against Igf2 the figure was 0.431; with GGAGAAGGUGCUCAAGUUGTT against Henmt1, -2.45 (active). With GCUUUUGGACUGAAUCUCATT against 2210016L21Rik the figure was 2.78 (active); with GGUCAAUAUCCUCGGACAUTT against Hsd17b13, -0.386. As for CGAUGACGGGAAAUAAUUUTT against Snx4, the z-score is -0.663. Then GGUUCUAAAUCAGAAGUGCTT against Tyw5, with -2.08 (active). Then “GGGUAGGAGGAAAGUGUUCTT against Olfr1093”, with 1.55; and GGGACUGUACUCAUUUCUATT against Rnf138rt1, with -0.67; and GAGACAGAUAGGCAGAAAATT against Olfr478, with -1.02. GGUCAAUGCUGUUUUUGUUTT against Mxi1: the z-score is 2.41 (active). With GGAGGUUACCUUCUACAGCTT against Cxcr2 the figure was 0.694; with CCAGUAUAUUCUGAGGGUUTT against Isl1, 0.374; with GGUGGUGUCAACCUUAAAATT against Nrsn1, 0.253. Then GAUGGACAAACGGAAGUGCTT against Iapp, with 0.322; and GGAAAGGAAAAUCAACUUCTT against Usp14, with 0.0989; and GGACAGACCACACUUCAUGTT against Foxp3, with -0.494. Then CCCUCCACAGAUGAACACCTT against Lgals4, with -2.02 (active); and CCUGUGAAAGAUGCUUAUATT against Capn7, with -1.65. For GGGAUUCUUUUUGUGGAAATT against Trim62, the z-score is 0.636. Turning to CCGGAAACUUCCUACGUGUTT against Cbln1, the z-score is -0.424. With CCGAAUAUCGAGUUCCCAATT against Ceacam20 the figure was -0.0196; with GGUGAAGAAAGCGGAAAAGTT against Cstf3, -0.19; with GGUGGAAGAAGAAAUUGUCTT against Tpd52l2, -2 (active). With GGCAUUGGUGUUUCAUUAATT against Gpm6a the figure was 1.2; with GGUUGUGAUGUGGUGGUCATT against Mdh2, 1.3. Then GCCCAAGACGAAAAGAUACTT against Mrpl9, with 0.662; and GGCUUUAGCAGAUGAGCGATT against Sptbn4, with -0.0568; and CCAAUGAUGGAGCUGAAGCTT against Ranbp1, with -2.72 (active). Take GGAAAGAUGUGGAAGUAAATT against Erc1: the z-score was -0.977.

Regarding GGAGCAUCACUCUUAACAUTT against Krt71, the z-score is 1.58.
